Records with an inconclusive call do not appear. Entries that show only a call come without a potency. Active and inactive are the calls of the source. Calls come from the whole dose curve; as a rule, active = well fitted cell-killing curve with a large enough effect; inconclusive = small, poorly fitted or top-dose-only effect; inactive = no such curve, though single readings can be large or run the other way.
Potency is the fitted concentration of half-maximal effect.

The nature of this assay: qHTS of pediatric cancer cell lines to identify multiple opportunities for drug repurposing: Primary screen for Rh41 cells (AID 1347108). Note: nearly all actives have a fitted effect of over 70% in size. The settings on record: Rh41 rhabdomyosarcoma viability, CellTiter-Glo luminescence, 48 h; series mostly up to 46 µM. In short, it runs like this: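 CRCs from 8- or 11-point titrations (lowest final 0.59 nM NPC, 0.78 nM MIPE). Cell viability: CellTiter-Glo after 48 h incubation, 15 min room-temperature development, luminescence imaging.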
(qHTS replaces the single test concentration by a dilution series.)
`NC(=O)NN=Cc1ccc([N+](=O)[O-])o1`: the Potency result was “inactive”.

Regarding `Nc1nc(F)nc2c1ncn2[C@@H]1O[C@H](COP(=O)(O)O)[C@@H](O)[C@H]1O`, the Potency result is “inactive”. Take `COc1cc(N2CCC(N3CCN(C)CC3)CC2)ccc1Nc1ncnc(Nc2ccccc2S(=O)(=O)C(C)C)n1`: the Potency was 5.26 µM (active).

For `C[N+](C)(C)CC(=O)O`, the Potency entry is “inactive”. Next, `Oc1ccc(C2=Cc3ccc(O)cc3OC2)cc1`: 5.9 µM (active); `O=C(CCc1ccc(O)cc1)c1c(O)cc(O)cc1O[C@@H]1O[C@H](CO)[C@H](O)[C@H](O)[C@H]1O`: “inactive”; `OC[C@H]1O[C@@H](Oc2cc(O)cc(C=Cc3ccc(O)cc3)c2)[C@H](O)[C@@H](O)[C@H]1O`: “inactive”. Consider `CC(C)(C)COc1ccc(-n2cc(C(=O)O)cn2)cc1C#N`, for which the Potency result was “inactive”.

For the compound `COc1ccc2c(Oc3ccc(NC(=O)c4c(C)n(CC(C)(C)O)n(-c5ccccc5)c4=O)nc3)ccnc2c1`, the Potency result is “inactive”. Turning to `O=C(NOCC(O)CO)c1cc(Br)c(F)c(F)c1Nc1ccc(I)cc1F` (configuration not stated), the Potency result was “inactive”. Next, `C=C1C(=O)OC(CCCCCCCC)C1C(=O)O` (configuration not stated): “inactive”. Next, `O=C1NC(=O)C(=Cc2cccc(C(F)(F)F)c2)S1`: 23.5 µM (active); `CN(C)c1cc(NC(=O)CNC(C)(C)C)c(O)c2c1C[C@@H]1C[C@H]3[C@H](N(C)C)C(=O)C(C(N)=O)=C(O)[C@@]3(O)C(=O)C1=C2O`: “inactive”. For `O=C(Nc1cc(Cl)cc2c1[nH]c1cnccc12)c1cccnc1`, the Potency entry is “inactive”. As for `C[C@]12CC[C@@H]3c4ccc(O)cc4CC[C@H]3[C@H]1C[C@@H](O)[C@H]2O`, the Potency result is “inactive”. In the case of `O=c1c(-c2ccc(O)cc2)coc2cc(O[C@@H]3O[C@H](CO)[C@H](O)[C@H](O)[C@H]3O)ccc12`, the Potency entry is “inactive”. Consider `COC[C@@H](c1ccc(C(F)(F)F)cc1)N1CCN(C2(C)CCN(C(=O)c3c(C)ncnc3C)CC2)C[C@H]1C`, for which the Potency result is “inactive”. Next, `O=C(O)c1ccccc1C(=O)Nc1ccc(-c2ccccc2)cc1`: “inactive”; `COc1ccc2c3c1OC1C[C@@H](O)C=C[C@@]31CCN(C)C2` (some centres not stated): “inactive”.

As to `CC(C)(C)c1ccc(C(O)CCCN2CCC(C(O)(c3ccccc3)c3ccccc3)CC2)cc1` (configuration not stated), the Potency result is “inactive”. Next, `CO[C@H]1C=CO[C@@]2(C)Oc3c(C)c(O)c4c(O)c(c5c(c4c3C2=O)NC2(CCN(CC(C)C)CC2)N=5)=NC(=O)C(C)=CC=C[C@H](C)[C@H](O)[C@@H](C)[C@@H](O)[C@@H](C)[C@H](OC(C)=O)[C@H]1C`: “inactive”; `COC(=O)C1=CO[C@@H](O)[C@@H]2C(CO)=CC[C@@H]12`: “inactive”. As to `CC1=C(/C=C/C(C)=C/C=C/C(C)=C/C(=O)Nc2ccc(O)cc2)C(C)(C)CCC1`, the Potency was 9.44 µM (active). Consider `O=C(Nc1c(Cl)cncc1Cl)c1ccc(OC(F)F)c(OCC2CC2)c1`, for which the Potency result is “inactive”. On to `C[C@@H](O)[C@H]1C(=O)N2C(C(=O)O)=C(S[C@@H]3CN[C@H](C(=O)N(C)C)C3)[C@H](C)[C@H]12`, for which the Potency result is “inactive”.

With `CC(C)OC(=O)C(C)(C)Oc1ccc(C(=O)c2ccc(Cl)cc2)cc1`, the Potency result was “inactive”. As to `O=C(OCC#CCSc1nnc(-c2cccc3ccccc23)o1)c1cc2ccccc2s1`, the Potency result was “inactive”. `COc1ccc2cc(-c3nc(-c4ccc(S(C)=O)cc4)[nH]c3-c3ccncc3)ccc2c1` (configuration not stated): the Potency entry is “inactive”.

Take `NS(=O)(=O)c1ccc(NC2=CC(=O)c3ccccc3C2=O)cc1`: the Potency entry was “inactive”. As for `CCN(CC)CCOC(=O)c1ccc(N)cc1`, the entry is “inactive”.

`CCN(CC)CCOc1ccc(C(=C(Cl)c2ccccc2)c2ccccc2)cc1`: the Potency result is “inactive”. `CN(C)CCC=C1c2ccccc2COc2ccc(CC(=O)O)cc21`: the Potency entry is “inactive”. Next, `O=C(O)C(O)Cc1ccc(O)c(O)c1` (configuration not stated): “inactive”; `N#CC1(c2ccc(NC(=O)c3cccnc3NCc3ccncc3)cc2)CCCC1`: “inactive”. Regarding `Clc1ccc(C(c2ccc(Cl)cc2)n2cc[n+](CC(OCc3ccc(Cl)cc3Cl)c3ccc(Cl)cc3Cl)c2)cc1` (configuration not stated), the Potency was 18.7 µM (active). With `Cc1nc(N)sc1-c1ccnc(Nc2ccc(N3CCOCC3)cc2)n1`, the Potency was 18.7 µM (active).

Regarding `CCN(CC)CCNC(=O)c1ccc(N)cc1`, the Potency entry is “inactive”.

These data come from PubChem BioAssay (NCATS).
